Compounds with a hit are over-represented: about 12% of the library has one in this group of screens.
G9a inh: blocks human histone lysine methyltransferase G9a. Potency, µM (titrated, usually from 102 µM), for inactives: at the highest dose activity, negative = inhibition, usual class: inhibitors. actives 8.8% (n = 350,000). G9a H3K9 monomethylation, AlphaScreen, 2 h. Q96KQ7; also: % is scaled to controls: 0 for no effect and ±100 for the full control effect; nearly all actives have a fitted effect of over 75% in size
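Compounds were preincubated with 20 nM G9a for 15 min, after which biotinylated H3K9 peptide (500 nM) and SAM (20 uM) started a 2 h room-temperature reaction. Monomethylated product was quantified by antibody-based AlphaScreen chemiluminescence.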
BAZ2B inh: blocks human BAZ2B. Q9UIF8. AlphaScreen BAZ2B-H3K14Ac peptide displacement. Potency, µM (titrated, usually from 114 µM), without a hit: at the top dose activity change, negative = inhibition, actives largely listed as inhibitors. actives 4.4% (n = 360,000). AID 504333; also: % is scaled to controls: 0 for no effect and ±100 for the full control effect; nearly all actives have a fitted effect of over 60% in size
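AlphaScreen luminescence quantifies BAZ2B engagement of H3K14Ac peptide; the protein and biotinylated peptide are both at 50 nM final, buffer PBS pH 7.4 with 0.01% Tween-20, all steps at room temperature.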
Sfp PPTase inh: Sfp phosphopantetheinyl transferase inhibition | Potency, µM, inactives show largest response in the series, negative = inhibition, actives largely listed as inhibitors | Biochemical Sfp PPTase activity, qHTS | AID 1490 | actives 3.5% (n = 310,000) | Q9F4F7;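 also: the enzyme is Sfp with the accession as filed and its product quenches rhodamine fluorescence; 0% = enzyme reaction without inhibitor and -100% = no enzyme wells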
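Reaction rates are the 30-min fluorescence difference (ex 525, em 598 nm) in wells containing 15 nM Sfp, 5 uM rhodamine-CoA and 12.5 uM BHQ-2-YbbR at pH 7.6 with 10 mM MgCl2.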
JMJD2A Tudor inh: JMJD2A Tudor domain (human) inhibition. O75164. AlphaScreen JMJD2A-Tudor / H3K4me3 peptide binding. Potency, µM (top dose mostly 114 µM), without a hit: at the top dose activity change, negative = inhibition, hits mostly inhibitors. actives 4.4% (n = 390,000). AID 504339; also: % is scaled to controls: 0 for no effect and ±100 for the full control effect; nearly all actives have a fitted effect of over 50% in size
HP1b chromo inh: blocks HP1-beta chromodomain binding to methylated histone tails. Potency, µM (titrated, usually from 114 µM), without a hit: top-dose activity change, negative = inhibition, actives largely listed as inhibitors. P83916. AID 540317. actives 0.56% (n = 390,000). AlphaScreen HP1-beta / biotin-H3K9me3 peptide binding; also: nearly all actives have a fitted effect of over 70% in size
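AlphaScreen: HP1-beta (50 nM) preformed 30 min with biotin-H3(1-18)K9me3 peptide (50 nM) in PBS pH 7.4, 0.01% Tween-20. Compound added for 30 min at RT, then streptavidin donor/nickel chelate acceptor beads (10 ug/mL) for 30 min.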
* hit, by the source's call; [ ] = another dose, or the depositor's remark. Calls follow the shape of the dose curve; as a rule, active = well fitted curve in the direction sought with a large enough effect; inconclusive = small, poorly fitted or top-dose-only effect, or another doubt; inactive = no such curve, though single readings can be large; an effect the other way counts as inactive or inconclusive. Potency is read from the fitted curve at half-maximal effect.

O=[N+]([O-])c1cccc(C(=Nc2ccccc2)NO)c1 was read as G9a inh inconclusive, BAZ2B inh -16.8%, Sfp PPTase inh 5.5%, JMJD2A Tudor inh -19.9% and HP1b chromo inh 12.4%.
CC(=O)Nc1ccc(Nc2ccccc2)cc1 was read as BAZ2B inh -14.9%, Sfp PPTase inh 4.2%, JMJD2A Tudor inh -27.4% and HP1b chromo inh 31.3%.
CCOCCc1nnc(NC(=O)C2CCN(C(=O)c3ccco3)CC2)s1 was read as G9a inh -2.7%, BAZ2B inh 2.0%, Sfp PPTase inh 7.4%, JMJD2A Tudor inh -0.7% and HP1b chromo inh -23.8%.
For CC1CCCCN1CC(=O)Nc1ccc(N2CCCCCC2)cc1 (centres undefined) the results were G9a inh 3.16µM*, BAZ2B inh 11.2µM*, Sfp PPTase inh 44.7µM*, JMJD2A Tudor inh 1.41µM* and HP1b chromo inh 22.4µM*.
`COc1ccccc1NC(=O)N1CCOc2ccccc21` gave G9a inh -32.2%[59 µM], BAZ2B inh -16.5%, JMJD2A Tudor inh -26.6% and HP1b chromo inh 11.9%.
For Cc1oc(-c2ccccc2)cc1C(=O)Nc1ccc2ccccc2c1 the results were G9a inh -48.4%[0.501 µM], BAZ2B inh -27.9%, Sfp PPTase inh 89.1µM*, JMJD2A Tudor inh 4.1% and HP1b chromo inh 43.6%.
O=c1cnc2cnc(Nc3ccccc3)nc2n1C1CC1 was read as G9a inh 0.3%[0.501 µM] and Sfp PPTase inh 13.5%.
`COc1ccccc1-c1nn2c(=O)cc(CN3CCN(S(=O)(=O)c4ccc(C)cc4)CC3)nc2s1` gave G9a inh 1.4%[59 µM], BAZ2B inh 1.9%, JMJD2A Tudor inh -10.4% and HP1b chromo inh 18.9%[57 µM].
`Nn1c(CSc2ccccn2)nc2ccccc2c1=O` gave G9a inh 39.8µM*, BAZ2B inh 5.3%, Sfp PPTase inh -7.5%, JMJD2A Tudor inh -1.5% and HP1b chromo inh 36.0%.
Screening CC(=O)Nc1sc2c(c1C#N)CCCC2 returned G9a inh 6.6%[59 µM], BAZ2B inh 4.0%, Sfp PPTase inh 6.2%, JMJD2A Tudor inh -5.8% and HP1b chromo inh 29.3%.
Screening Cc1[nH]c2ccc(-c3nnc(SCC(=O)NCc4ccco4)n3Cc3ccccc3)cc2c1C returned G9a inh 39.8µM*, BAZ2B inh 56.2µM*, Sfp PPTase inh 5.2%, JMJD2A Tudor inh 56.2µM* and HP1b chromo inh -37.5%.
For CNC(=O)/C(C#N)=C/c1c(N2CCN(c3ccccc3)CC2)nc2c(C)cccn2c1=O the results were G9a inh 19.9%[2.33 µM], BAZ2B inh -1.8%, Sfp PPTase inh 15.0%, JMJD2A Tudor inh -13.6% and HP1b chromo inh -15.5%.
Screening Nc1c(C(=O)N2CCOCC2)sc2nc(N3CCOCC3)c3c(c12)CCCC3 returned G9a inh 10µM*, BAZ2B inh -13.8%, Sfp PPTase inh 10µM*, JMJD2A Tudor inh inconclusive and HP1b chromo inh 5.1%.
`CC(C)(C)c1ccc(-c2n[nH]c(=S)n2/N=C/c2ccncc2)cc1` gave G9a inh 2.51µM*, BAZ2B inh -9.3%, Sfp PPTase inh -3.4%, JMJD2A Tudor inh inconclusive and HP1b chromo inh 6.8%.
For COc1ccc(-c2cccc(NS(=O)(=O)c3cc([N+](=O)[O-])ccc3Cl)c2)nn1 the results were G9a inh inconclusive, BAZ2B inh -5.1%, JMJD2A Tudor inh -31.5% and HP1b chromo inh -1.1%.
`COC(=O)C1=C(C(=O)OC)[C@@H]2Nc3ccccc3[C@@]23C[C@@H](C(=O)OC)N(S(=O)(=O)c2ccc(C#N)cc2)C3=N1` gave Sfp PPTase inh -6.0%.
O=C(C[n+]1cccc2ccccc21)c1ccccc1 was read as G9a inh 44.7µM*, BAZ2B inh 11.0%, Sfp PPTase inh inconclusive, JMJD2A Tudor inh 1.4%[57.1 µM] and HP1b chromo inh 47.3%.
Screening Cc1cc(NC(=O)CSc2nnnn2-c2ccc(C)c(Cl)c2)no1 returned G9a inh 44.7µM*, BAZ2B inh 7.3%, Sfp PPTase inh -2.4%, JMJD2A Tudor inh -7.0% and HP1b chromo inh 22.9%.
Screening O=C(NC1CC1)C1CC(=O)N(c2cccc(Cl)c2)C1 (centres undefined) returned G9a inh 25.1µM*, BAZ2B inh -37.8%, Sfp PPTase inh -7.5%, JMJD2A Tudor inh -2.9% and HP1b chromo inh 42.6%.
Cc1cc(C)c2oc(-c3cccc(NC(=O)c4ccco4)c3)nc2c1 was read as G9a inh -46.3%[59 µM], BAZ2B inh -2.3%, JMJD2A Tudor inh -14.7% and HP1b chromo inh 32.1%.
`CCOC(=O)c1cc2occc2n1CC(=O)N1CCCc2ccccc21` gave G9a inh inconclusive, BAZ2B inh 79.4µM*, Sfp PPTase inh 79.4µM*, JMJD2A Tudor inh inconclusive and HP1b chromo inh -29.1%.
`Cc1cc(C(=O)Nn2c(C)nc3ccccc3c2=O)ccc1[N+](=O)[O-]` gave G9a inh -1.6%, BAZ2B inh -2.8%, Sfp PPTase inh 1.1%, JMJD2A Tudor inh -15.3% and HP1b chromo inh -0.9%.
CC(C)N(C(=S)NC1CC2CCC1C2)c1ccccc1 (centres undefined) was read as G9a inh 77.7%, BAZ2B inh -3.2%, Sfp PPTase inh 11.8%, JMJD2A Tudor inh 42.0% and HP1b chromo inh 91.9%.
Screening O=c1oc2ccc3ccccc3c2cc1-c1nc2c(s1)CCc1ccccc1-2 returned JMJD2A Tudor inh 50.0%[57.1 µM] and HP1b chromo inh 48.4%[57 µM].
Screening CC(C)OC(=O)CC1C(=O)NCCN1C(=S)NC(=O)c1ccccc1 (centres undefined) returned G9a inh 31.6µM*, BAZ2B inh inconclusive, Sfp PPTase inh 17.8µM*, JMJD2A Tudor inh -13.6% and HP1b chromo inh 45.4%.
CC1(C)N([O-])C2=C(c3ccccc3C2=O)[N+](=O)C1(C)C was read as G9a inh 79.4µM*, BAZ2B inh 12.6%, Sfp PPTase inh 5.3%, JMJD2A Tudor inh -8.0% and HP1b chromo inh -2.2%.
`COC(Cc1ccccc1N1CCCC1=O)OC` gave G9a inh 56.2µM*, BAZ2B inh inconclusive, Sfp PPTase inh 7.2%, JMJD2A Tudor inh -2.8% and HP1b chromo inh 33.7%.
For Cc1ccccc1OCC(=O)NCC(=O)OCc1ccc2ccccc2c1 the results were JMJD2A Tudor inh -10.0%[57.1 µM] and HP1b chromo inh 22.7%[57 µM].
Screening O=[N+]([O-])c1cccc(/C=N/Nc2nc(NCc3ccccc3)nc(N3CCOCC3)n2)c1O returned G9a inh inconclusive, BAZ2B inh -23.6%, Sfp PPTase inh -19.2%, JMJD2A Tudor inh 20µM* and HP1b chromo inh -6.6%.
Screening COc1ccccc1-c1ccc(C(=O)O)o1 returned G9a inh -50.6%[12.7 µM], BAZ2B inh -6.5%, Sfp PPTase inh 11.0%, JMJD2A Tudor inh -22.1% and HP1b chromo inh 20.7%.
For Cn1cc([N+](=O)[O-])c(C(=O)NNC(=O)c2ccc([N+](=O)[O-])cc2)n1 the results were G9a inh 44.7µM*, BAZ2B inh -11.1%, Sfp PPTase inh 15.5%, JMJD2A Tudor inh inconclusive and HP1b chromo inh inconclusive.

From PubChem
